Data published in the supplement of paper PMC10849652.
Targets with a hit are over-represented here; the source holds about 7,900 in all. About 0.6% of all pairs of compound and target were hits.

compound: c1cn2cc(-c3ccc4cn[nH]c4c3)nc(Nc3ccc(N4CCOCC4)cc3)c2n1 [entospletinib]; assay: log2 fold change, soluble protein after heating vs DMSO (PISA); higher = thermal stabilisation; K562 cells, 10 uM, 30 min; active = over 0.2 and 3.5 SD of the protein, either way, in both replicates (recomputed)
Summary of the method: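 K562 cells (2×10^6 cells/mL) were treated with 10 μM compound for 30 min, and aliquots were heated for 3 min over 48°C-58°C. Pooled aliquots were extracted in PBS with 0.5% NP-40 at 4°C, and the supernatant after 21,000xg for 90 min was measured by TMTpro 16plex LC-MS/MS with channel sums equalised. Reported thermal stability, relative to control samples and from duplicates, is a log2 fold change.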

Chain of UniProt O75554 (O75554 whole entry, looked up): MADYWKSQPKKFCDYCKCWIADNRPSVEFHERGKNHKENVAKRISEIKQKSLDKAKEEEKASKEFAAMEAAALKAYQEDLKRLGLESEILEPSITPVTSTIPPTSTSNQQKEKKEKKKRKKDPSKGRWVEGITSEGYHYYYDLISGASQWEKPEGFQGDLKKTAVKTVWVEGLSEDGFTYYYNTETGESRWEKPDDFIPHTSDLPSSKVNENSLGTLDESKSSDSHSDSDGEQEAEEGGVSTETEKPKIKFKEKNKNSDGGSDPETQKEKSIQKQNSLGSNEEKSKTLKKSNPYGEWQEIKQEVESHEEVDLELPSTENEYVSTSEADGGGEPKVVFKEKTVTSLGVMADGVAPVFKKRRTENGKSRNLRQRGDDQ
Chain of UniProt P11388 (P11388 whole entry, looked up): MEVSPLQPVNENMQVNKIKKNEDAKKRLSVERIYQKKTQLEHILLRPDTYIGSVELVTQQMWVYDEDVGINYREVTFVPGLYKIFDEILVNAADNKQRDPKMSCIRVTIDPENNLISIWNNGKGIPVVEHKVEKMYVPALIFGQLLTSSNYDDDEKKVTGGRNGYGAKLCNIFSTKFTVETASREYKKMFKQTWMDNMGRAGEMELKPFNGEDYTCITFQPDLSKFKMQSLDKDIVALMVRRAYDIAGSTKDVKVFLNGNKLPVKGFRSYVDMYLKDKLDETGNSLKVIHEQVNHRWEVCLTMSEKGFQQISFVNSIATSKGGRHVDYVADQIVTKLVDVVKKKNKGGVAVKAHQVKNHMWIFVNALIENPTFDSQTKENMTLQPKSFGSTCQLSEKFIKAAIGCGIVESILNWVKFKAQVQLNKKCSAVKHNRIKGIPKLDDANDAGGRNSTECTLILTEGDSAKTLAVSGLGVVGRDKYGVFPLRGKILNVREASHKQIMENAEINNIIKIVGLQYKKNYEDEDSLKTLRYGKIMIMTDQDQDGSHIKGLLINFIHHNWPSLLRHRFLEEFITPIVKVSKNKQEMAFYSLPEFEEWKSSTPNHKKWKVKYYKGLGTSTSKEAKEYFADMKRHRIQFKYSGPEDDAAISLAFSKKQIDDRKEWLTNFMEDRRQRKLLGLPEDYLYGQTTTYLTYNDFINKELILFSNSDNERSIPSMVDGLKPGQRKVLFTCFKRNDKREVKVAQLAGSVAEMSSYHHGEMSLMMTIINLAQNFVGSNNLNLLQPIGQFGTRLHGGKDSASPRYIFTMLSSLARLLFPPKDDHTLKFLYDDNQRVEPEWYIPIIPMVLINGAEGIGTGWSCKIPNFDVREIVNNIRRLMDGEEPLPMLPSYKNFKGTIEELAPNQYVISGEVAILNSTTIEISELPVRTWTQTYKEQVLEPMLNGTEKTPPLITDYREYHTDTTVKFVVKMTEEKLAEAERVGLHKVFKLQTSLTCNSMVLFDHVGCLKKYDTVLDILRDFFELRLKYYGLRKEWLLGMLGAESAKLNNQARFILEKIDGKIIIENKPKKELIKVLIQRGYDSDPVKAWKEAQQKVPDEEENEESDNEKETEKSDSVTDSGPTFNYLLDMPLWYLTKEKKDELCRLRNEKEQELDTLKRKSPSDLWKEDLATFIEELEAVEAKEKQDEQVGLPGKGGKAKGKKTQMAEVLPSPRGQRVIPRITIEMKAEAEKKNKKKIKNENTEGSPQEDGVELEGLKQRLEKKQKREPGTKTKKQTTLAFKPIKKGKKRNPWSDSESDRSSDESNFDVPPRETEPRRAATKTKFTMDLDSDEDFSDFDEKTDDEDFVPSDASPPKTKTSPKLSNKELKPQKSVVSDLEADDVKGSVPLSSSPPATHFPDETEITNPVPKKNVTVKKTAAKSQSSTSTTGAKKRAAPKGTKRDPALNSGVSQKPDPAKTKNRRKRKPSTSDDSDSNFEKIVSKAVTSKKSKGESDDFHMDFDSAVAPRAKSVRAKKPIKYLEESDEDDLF
Chain of UniProt Q5R3I4 (Q5R3I4 whole entry, looked up): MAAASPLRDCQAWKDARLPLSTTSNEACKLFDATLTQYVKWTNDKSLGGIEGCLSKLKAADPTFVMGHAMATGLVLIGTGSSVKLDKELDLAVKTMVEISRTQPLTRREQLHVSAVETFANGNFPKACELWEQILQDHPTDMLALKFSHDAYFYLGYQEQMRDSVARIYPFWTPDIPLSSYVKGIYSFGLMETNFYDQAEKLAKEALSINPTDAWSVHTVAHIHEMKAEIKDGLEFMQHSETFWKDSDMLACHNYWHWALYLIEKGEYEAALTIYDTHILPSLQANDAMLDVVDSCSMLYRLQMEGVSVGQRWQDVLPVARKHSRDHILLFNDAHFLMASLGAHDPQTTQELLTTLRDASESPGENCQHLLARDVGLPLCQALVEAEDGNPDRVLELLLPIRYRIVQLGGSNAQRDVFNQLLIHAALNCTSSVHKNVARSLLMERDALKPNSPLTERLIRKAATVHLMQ
Chain of UniProt Q96QU8 (Q96QU8 whole entry, looked up): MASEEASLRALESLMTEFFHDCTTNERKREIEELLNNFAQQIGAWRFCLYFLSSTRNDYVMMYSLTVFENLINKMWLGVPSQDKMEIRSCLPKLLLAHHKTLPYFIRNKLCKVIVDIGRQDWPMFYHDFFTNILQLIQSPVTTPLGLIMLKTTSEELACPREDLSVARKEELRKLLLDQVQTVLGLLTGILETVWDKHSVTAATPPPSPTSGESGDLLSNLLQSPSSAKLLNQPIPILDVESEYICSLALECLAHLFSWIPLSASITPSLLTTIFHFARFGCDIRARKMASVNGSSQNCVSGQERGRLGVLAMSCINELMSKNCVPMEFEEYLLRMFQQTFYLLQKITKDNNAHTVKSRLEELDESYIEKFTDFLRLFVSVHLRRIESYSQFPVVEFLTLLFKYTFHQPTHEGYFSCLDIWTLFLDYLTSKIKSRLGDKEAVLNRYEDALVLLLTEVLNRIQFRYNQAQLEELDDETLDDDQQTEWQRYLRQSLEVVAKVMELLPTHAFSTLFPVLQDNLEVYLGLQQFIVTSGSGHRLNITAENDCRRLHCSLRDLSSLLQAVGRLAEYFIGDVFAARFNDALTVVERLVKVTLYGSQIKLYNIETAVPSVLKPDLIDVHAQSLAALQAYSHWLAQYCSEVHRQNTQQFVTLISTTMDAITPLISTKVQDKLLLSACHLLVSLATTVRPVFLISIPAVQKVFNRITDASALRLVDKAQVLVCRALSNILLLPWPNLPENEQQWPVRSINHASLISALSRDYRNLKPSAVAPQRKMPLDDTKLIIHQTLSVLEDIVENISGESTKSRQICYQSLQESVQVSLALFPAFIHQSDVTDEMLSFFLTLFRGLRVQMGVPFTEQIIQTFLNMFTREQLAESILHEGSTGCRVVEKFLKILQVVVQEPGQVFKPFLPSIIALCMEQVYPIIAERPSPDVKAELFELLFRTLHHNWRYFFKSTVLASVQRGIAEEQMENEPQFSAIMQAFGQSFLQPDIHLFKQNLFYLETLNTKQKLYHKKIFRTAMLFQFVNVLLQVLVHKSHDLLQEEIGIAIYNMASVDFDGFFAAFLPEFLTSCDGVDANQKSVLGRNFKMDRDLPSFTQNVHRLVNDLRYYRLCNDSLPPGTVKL
Chain of UniProt Q9Y4E8 (Q9Y4E8 whole entry, looked up): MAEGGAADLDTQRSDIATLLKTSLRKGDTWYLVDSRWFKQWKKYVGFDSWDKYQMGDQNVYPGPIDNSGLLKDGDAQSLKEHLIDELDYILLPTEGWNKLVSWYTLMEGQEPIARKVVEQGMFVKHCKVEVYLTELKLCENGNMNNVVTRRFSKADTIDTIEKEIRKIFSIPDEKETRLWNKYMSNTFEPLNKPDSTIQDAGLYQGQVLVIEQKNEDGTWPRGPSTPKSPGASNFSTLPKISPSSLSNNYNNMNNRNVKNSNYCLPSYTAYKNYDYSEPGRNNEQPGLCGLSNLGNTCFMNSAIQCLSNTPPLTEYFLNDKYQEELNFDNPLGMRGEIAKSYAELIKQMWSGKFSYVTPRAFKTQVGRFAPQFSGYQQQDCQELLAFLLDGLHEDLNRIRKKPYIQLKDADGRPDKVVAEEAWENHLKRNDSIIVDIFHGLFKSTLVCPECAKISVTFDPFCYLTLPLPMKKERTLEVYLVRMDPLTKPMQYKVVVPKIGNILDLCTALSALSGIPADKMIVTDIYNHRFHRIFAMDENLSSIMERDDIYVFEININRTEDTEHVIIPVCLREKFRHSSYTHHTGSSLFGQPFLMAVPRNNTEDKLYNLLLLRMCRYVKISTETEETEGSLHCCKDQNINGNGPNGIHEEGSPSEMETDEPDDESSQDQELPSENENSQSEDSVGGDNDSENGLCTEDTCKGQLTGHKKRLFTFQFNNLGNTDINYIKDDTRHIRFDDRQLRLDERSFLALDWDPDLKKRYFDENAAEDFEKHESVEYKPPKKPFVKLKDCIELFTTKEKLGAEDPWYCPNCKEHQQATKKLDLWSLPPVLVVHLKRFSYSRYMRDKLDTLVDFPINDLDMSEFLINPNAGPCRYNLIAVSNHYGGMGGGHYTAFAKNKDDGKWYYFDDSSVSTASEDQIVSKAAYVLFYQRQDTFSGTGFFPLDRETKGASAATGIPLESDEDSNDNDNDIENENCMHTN
Chain of UniProt Q9H4I3 (Q9H4I3 whole entry, looked up): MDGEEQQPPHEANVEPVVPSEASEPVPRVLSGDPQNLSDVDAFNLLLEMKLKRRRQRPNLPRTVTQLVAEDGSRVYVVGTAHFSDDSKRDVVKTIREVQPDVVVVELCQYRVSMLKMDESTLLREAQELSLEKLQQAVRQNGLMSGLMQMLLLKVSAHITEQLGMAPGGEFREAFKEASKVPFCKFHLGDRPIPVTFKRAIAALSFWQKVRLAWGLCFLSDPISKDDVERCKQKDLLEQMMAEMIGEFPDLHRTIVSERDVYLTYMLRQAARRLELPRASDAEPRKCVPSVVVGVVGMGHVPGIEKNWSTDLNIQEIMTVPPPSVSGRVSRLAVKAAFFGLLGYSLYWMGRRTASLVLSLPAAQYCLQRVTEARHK
Chain of UniProt P51809 (P51809 whole entry, looked up): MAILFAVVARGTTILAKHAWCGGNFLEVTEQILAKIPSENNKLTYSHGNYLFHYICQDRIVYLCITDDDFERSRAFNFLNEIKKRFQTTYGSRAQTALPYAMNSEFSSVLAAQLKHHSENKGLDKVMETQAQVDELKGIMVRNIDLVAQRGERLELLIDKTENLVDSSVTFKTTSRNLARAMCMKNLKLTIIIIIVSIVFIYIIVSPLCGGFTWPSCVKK

log2 fold change, inactive:
WASHC2C, A0A096LPC5 0.085
WDHD1 (UniProt O75717) -0.019
UGGT1 (UniProt Q9NYU2) -0.018
UBE3D (UniProt Q7Z6J8) 0.091
TRAPPC3 (UniProt O43617) -0.013
TTI2 (UniProt Q6NXR4) 0.062
TMEM192 (UniProt Q8IY95) 0.071
TRIP10 (UniProt Q15642) 0.061
TTC4 (UniProt O95801) -0.002
TP53BP1 isoform 2 (UniProt Q12888) 0.087
WBP4 (UniProt O75554) 0.036
UBAP2L isoform 1 (UniProt Q14157) -0.065
TRMT2A (UniProt Q8IZ69) 0.1
TNFAIP8 isoform 4 (UniProt O95379) 0.036
TMEM106B (UniProt Q9NUM4) -0.049
TMEM184C (UniProt Q9NVA4) 0.041
UTP3 (UniProt Q9NQZ2) -0.009
XIAP (UniProt P98170) -0.066
TUBA4A (UniProt C9JJQ8) -0.27
TOP2A isoform 4 (UniProt P11388) 0.119
XPO6 (UniProt Q96QU8) -0.027
VPS28 (UniProt Q9UK41) -0.039
TTC38 (UniProt Q5R3I4) -0.114
UBAP2L (UniProt F8W726) -0.078
TRABD (UniProt Q9H4I3) 0.047
VPS41 (UniProt P49754) 0.017
XPO1 (UniProt O14980) -0.016
WDR18 (UniProt Q9BV38) -0.061
USP15 (UniProt Q9Y4E8) 0.018
UQCR10 (UniProt Q9UDW1) -0.002
VRK1 (UniProt Q99986) -0.149
TRIM4 (UniProt Q9C037) 0.089
VPS33B (UniProt Q9H267) 0.008
WDR43 (UniProt Q15061) -0.048
TSFM (UniProt P43897) -0.191
UBAP1 isoform 4 (UniProt Q9NZ09) 0.005
TMEM179B (UniProt Q7Z7N9) 0.098
UTP4 (UniProt Q969X6) -0.058
VAMP7 (UniProt P51809) -0.032
